Measurements from the supplement of paper PMC4683952.
Counter-ions that a name gives are not always drawn. The campaign covered roughly 1,200 compounds. About 50 (4%) showed activity. This excerpt belongs to a sample that is enriched for actives. Unmarked numbers belong to inactive results. No stated cut-off is given here; in the data, all actives reach 1.3 or more but so do some inactives.

What follows are molecules tested on Lgr5 (MarsCy1-Lgr5-EGFP, U2OS) (assay: cell-surface Lgr5 expression (SCi1 fluorescence, background-subtracted) relative to WT DMSO (fold of DMSO control); higher = more Lgr5 at the plasma membrane, active = hit call of the paper). Conditions: U2OS MarsCy1-Lgr5-EGFP stable; treatment time: overnight; 16 µM; library: Johns Hopkins Clinical Compound Library.

Compared with `O=P([O-])([O-])[O-].O=P([O-])([O-])[O-].[Ca+2].[Ca+2].[Ca+2]` [Calcium phosphate tribasic], `O=C([O-])CC(O)(CC(=O)[O-])C(=O)[O-].[Li+].[Li+].[Li+]` [Tri-lithium citrate] is higher in “cell-surface Lgr5 expression” value: 0.836 for the first, 1.06 for the second.

First: CC1=CC(=C(c2ccc(N)cc2)c2ccc(N)cc2)C=CC1=N [Basic fuchsin hydrochloride]
Second: C[n+]1c2cc(N)ccc2cc2ccc(N)cc21.Nc1ccc2cc3ccc(N)cc3nc2c1 [Acriflavine hydrochloride]
The “cell-surface Lgr5 expression” value of the first is lower: 1.12 for the first, 1.44 for the second.

Compared with `CC1(C)S[C@@H]2[C@H](NC(=O)COc3ccccc3)C(=O)N2[C@H]1C(=O)O` [Penicillin V (phenoxymethyl penicillinic acid)], `Cc1cc(O)c(C(=O)N[C@@H](C(=O)N[C@@H]2C(=O)N3C(C(=O)O)=C(CSc4nnnn4C)CS[C@H]23)c2ccc(O)cc2)cn1` [Cefpiramide] is lower in “cell-surface Lgr5 expression” value: 1.08 for the first, 0.869 for the second.

First: CC1(C)S[C@@H]2[C@H](NC(=O)COc3ccccc3)C(=O)N2[C@H]1C(=O)O
Second: CCNC(=O)CCC/C=C\C[C@@H]1[C@@H](/C=C/[C@@H](O)CCc2ccccc2)[C@H](O)C[C@@H]1O [Bimatoprost]
The “cell-surface Lgr5 expression” value of the first is lower: 0.694 for the first, 1.06 for the second.

Compared with `NC[C@H]1O[C@H](O[C@H]2[C@H](O)[C@@H](O[C@H]3O[C@H](CO)[C@@H](O)[C@H](N)[C@H]3O)[C@H](N)C[C@@H]2N)[C@H](N)[C@@H](O)[C@@H]1O` [Kanamycin B sulfate salt], `CO[C@@H]1[C@@H](O[C@@H]2O[C@H](C)[C@@H](O[C@H]3C[C@@](C)(O)[C@@H](OC(=O)CC(C)C)[C@H](C)O3)[C@H](N(C)C)[C@H]2O)[C@@H](CC=O)C[C@@H](C)[C@@H](O)/C=C/C=C/C[C@@H](C)OC(=O)C[C@H]1OC(C)=O` [Josamycin] is higher in “cell-surface Lgr5 expression” value: 0.875 for the first, 1.1 for the second.

Going from `C=C1c2c(Cl)ccc(O)c2C(O)=C2C(=O)[C@]3(O)C(O)=C(C(N)=O)C(=O)[C@@H](N(C)C)[C@@H]3[C@@H](O)[C@H]12.O=C(O)c1cc(S(=O)(=O)O)ccc1O` [Meclocycline sulfosalicylate salt] to `Cc1cc(/C=C/c2ccc3cc(N(C)C)ccc3[n+]2C)c(C)n1-c1ccccc1` [Pyrvinium pamoate], the “cell-surface Lgr5 expression” value rises from 0.705 to 1.09.

First: CCSc1ccc2c(c1)N(CCCN1CCN(C)CC1)c1ccccc1S2 [Thiethylperazine malate]
Second: CCN(CC)CC#CCOC(=O)C(O)(c1ccccc1)C1CCCCC1 (stereo not drawn) [Oxybutynin chloride]
The “cell-surface Lgr5 expression” value of the first is higher: 1.12 for the first, 0.687 for the second.

First: Cc1cc2c(OCC(CNC(C)(C)C)OC(=O)c3ccccc3)cccc2[nH]1 (stereo not drawn) [Bopindolol Maleate]
Second: CCC(C(=O)OCCN(CC)CC)c1ccccc1 (stereo not drawn) [Butetamate (Butethamate)]
The “cell-surface Lgr5 expression” value of the first is higher: 1.3 for the first, 1.2 for the second.

Compared with `Nc1nc(Cl)nc2c1ncn2[C@H]1C[C@H](O)[C@@H](CO)O1` [Cladribine (2-chloro,2-deoxyadenosine)], `O=c1[nH]c(=O)n([C@H]2C[C@H](O)[C@@H](CO)O2)cc1F` [Floxuridine (5-fluorodeoxyuridine)] is lower in “cell-surface Lgr5 expression” value: 0.832 for the first, 0.664 for the second.

Going from `C[Se]CCC(N)C(=O)O` [Seleno-D, L-methionine] to `CC(=O)OCC(=O)[C@H]1CC[C@H]2[C@@H]3CCC4=CC(=O)CC[C@]4(C)[C@H]3CC[C@]12C`, the “cell-surface Lgr5 expression” value falls from 1.08 to 1.01.

Compared with `CCCCCC(=O)O[C@]1(C(C)=O)CC[C@H]2[C@@H]3CCC4=CC(=O)CC[C@]4(C)[C@H]3CC[C@@]21C`, `CC(=O)O[C@]1(C(C)=O)CC[C@H]2[C@@H]3CCC4=CC(=O)CC[C@]4(C)[C@H]3CC[C@@]21C` [Hydroxyprogesterone acetate (17alpha-Acetoxyprogesterone)] is higher in “cell-surface Lgr5 expression” value: 1.11 for the first, 1.21 for the second.

Going from `CC(=O)[C@H]1CC[C@H]2[C@@H]3CCC4=CC(=O)CC[C@]4(C)[C@H]3CC[C@]12C` [Progesterone] to `CC(=O)[C@H]1CC[C@H]2[C@@H]3C[C@H](C)C4=CC(=O)CC[C@]4(C)[C@H]3[C@@H](O)C[C@]12C` [Medrysone (6-alpha-Methyl-11-beta-Hydroxyprogesterone)], the “cell-surface Lgr5 expression” value rises from 1.16 to 1.27.

First: CCCCCC(=O)O[C@]1(C(C)=O)CC[C@H]2[C@@H]3CCC4=CC(=O)CC[C@]4(C)[C@H]3CC[C@@]21C [Progesterone caproate (17alpha-hydroxyprogesterone)]
Second: CC(=O)[C@@]1(O)CC[C@H]2[C@@H]3C[C@H](C)C4=CC(=O)CC[C@]4(C)[C@H]3CC[C@@]21C [6α-Methyl-17α-hydroxy-progesterone (Medroxyprogesterone)]
The “cell-surface Lgr5 expression” value of the first is lower: 1.05 for the first, 1.45 for the second.

In the case of `Cc1scc2c1N(C(=O)CN1CCN(C)CC1)c1ccccc1NC2=O` [Telenzepine], the “cell-surface Lgr5 expression” value is reported as 1.3 (active).
For `Nc1ncn([C@H]2C[C@H](O)[C@@H](CO)O2)c(=O)n1` [Decitabine (5-aza-2-deoxycytidine)], the “cell-surface Lgr5 expression” value was 1.47 (active).
`CCN(CC)CCOCCOC(=O)C(CC)(CC)c1ccccc1` [Oxeladin citrate salt] was tested, and the “cell-surface Lgr5 expression” value was 1.48 (active).
With `CC1(C)O[C@@H]2C[C@H]3[C@@H]4C[C@H](F)C5=CC(=O)C=C[C@]5(C)[C@H]4[C@@H](O)C[C@]3(C)[C@]2(C(=O)CO)O1` [Flunisolide] the “cell-surface Lgr5 expression” value was 1.47 (active).
In the case of `C[C@]12CCC(=O)C=C1CC[C@@H]1[C@@H]2[C@@H](O)C[C@]2(C=O)[C@@H](C(=O)CO)CC[C@@H]12` [Aldosterone], the “cell-surface Lgr5 expression” value is reported as 1.55 (active).
For `CC1(C)O[C@@H]2C[C@H]3[C@@H]4C[C@H](F)C5=CC(=O)CC[C@]5(C)[C@H]4[C@@H](O)C[C@]3(C)[C@]2(C(=O)CO)O1`, the “cell-surface Lgr5 expression” value was 1.55 (active).
With `C[C@]12CCC(=O)C=C1CC[C@@H]1[C@@H]2[C@@H](O)C[C@@]2(C)[C@H]1CC[C@]2(O)C(=O)COC(=O)CCC(=O)O` [Hydrocortisone hemisuccinate monohydrate] the “cell-surface Lgr5 expression” value was 1.36 (active).
